Results: PubChem BioAssay AID1159580 (chemical genetic matrix, 2015)
About 2,000 (36%) of roughly 5,500 compounds were called active. About 18% were inconclusive and are not listed. Rule as the data show it: active = normalized growth mostly below about 0.91 (no sharp cut-off); inconclusive = no clear call, values can overlap the other calls; inactive = mostly above about 0.92. This is one part of the list.

Experiment: chemical genetic growth profiling, strain panel (AID 1159580);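 also: tested at 20 µM; growth read once vehicle control cultures reached saturation at 30 °C; 1 = growth at the plate median or of vehicle wells; lower values mean less growth of the strain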
Conditions: S. cerevisiae deletion strains, growth OD

Measured: normalized growth

NC(N)=NCCSSCCN=C(N)N
inactive: locus YAL013W, strain DEP1, active compounds read low 0.949 | locus YAL040C, strain CLN3, active compounds read low 0.948 | locus YCL061C, strain MRC1 (second series), active compounds read low 0.979 | locus YDR150W, strain NUM1, active compounds read low 0.988 | locus YDR363W, strain ESC2, active compounds read low 0.941 | locus YER002W, strain NOP16, active compounds read low 0.992 | locus YGR078C, strain PAC10, active compounds read low 0.973 | locus YJR075W, strain HOC1, active compounds read low 0.967 | locus YMR263W, strain SAP30, active compounds read low 0.981 | locus YMR307W, strain GAS1, active compounds read low 0.977 | locus YNL175C, strain NOP13, active compounds read low 0.981 | locus YNL197C, strain WHI3, active compounds read low 0.972 | locus YNL224C, strain SQS1, active compounds read low 1.01 | locus YOR083W, strain WHI5 (second series), active compounds read low 0.963 | locus YPL055C, strain LGE1, active compounds read low 0.983
